ASM inhibitor = Inhibitors of Secretory Acid Sphingomyelinase (S-ASM): qHTS | placental ASM, HMU-PC fluorogenic substrate, 60 min | Potency, µM (titrated, usually from 57.5 µM), for the others: at the highest dose activity change, negative = inhibition, actives largely listed as inhibitors | 340,000 compounds, 0.006% hits | AID 504937, 2011; note: potency is the fitted concentration of half-maximal effect
Target sequence (P17405 47-631 limits assumed): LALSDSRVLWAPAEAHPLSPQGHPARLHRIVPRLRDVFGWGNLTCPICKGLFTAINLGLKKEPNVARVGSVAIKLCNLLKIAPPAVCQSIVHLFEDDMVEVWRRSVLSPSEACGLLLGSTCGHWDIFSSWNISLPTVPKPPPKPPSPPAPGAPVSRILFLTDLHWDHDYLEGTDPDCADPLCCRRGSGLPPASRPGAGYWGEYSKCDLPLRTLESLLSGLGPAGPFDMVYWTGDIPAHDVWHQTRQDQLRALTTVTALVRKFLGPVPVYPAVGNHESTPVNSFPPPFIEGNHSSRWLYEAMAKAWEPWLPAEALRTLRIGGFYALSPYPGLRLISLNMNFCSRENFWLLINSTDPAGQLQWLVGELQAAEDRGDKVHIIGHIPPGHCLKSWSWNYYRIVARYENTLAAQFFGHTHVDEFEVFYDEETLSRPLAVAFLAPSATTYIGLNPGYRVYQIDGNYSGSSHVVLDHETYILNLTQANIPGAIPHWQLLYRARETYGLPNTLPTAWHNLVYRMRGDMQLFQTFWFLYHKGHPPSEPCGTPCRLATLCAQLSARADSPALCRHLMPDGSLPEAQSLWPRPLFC
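qHTS format. ASM enzyme prepared from human placenta hydrolyses the fluorogenic substrate HMU-PC0 (9 uM final) over 60 min at 37 °C after a 10 min compound preincubation.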
TGFb inhibitor = qHTS for Inhibitors of TGF-b; AID 588855, 2011; 410,000 compounds, 1.2% hits; HepG2 CAGA-GFP TGF-b/SMAD3 reporter, GFP fluorescence, 18 h; TGF-beta stimulated, 500 pg/mL final; Potency, µM (titrated, usually from 46.1 µM), without a hit: at the top dose activity, negative = inhibition, actives largely listed as inhibitors; note: potency is the fitted concentration of half-maximal effect; % is set by controls: 0 for no effect and ±100 for the full control effect; nearly all actives have a fitted effect of over 65% in size
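Inhibition of TGF-beta-driven CAGA-GFP reporter expression in HEPG2 cells is measured by cellular GFP fluorescence after 18 h stimulation with 500 pg/mL recombinant TGF-beta in 1% FBS medium at 37 degrees C.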
IL-1B inflam inh = qHTS for Inhibitors of Inflammasome Signaling: IL-1-beta AlphaLISA Primary Screen; THP-1 LPS/ATP IL-1B secretion, AlphaLISA, 16 h; stronger effect = lower value; activity change, % at 57.5 µM; 360,000 compounds, 4.7% hits; in the data active = activity change below about -50%; inconclusive = mostly about -30% to -49%; note: % is set by controls: 0 for no effect and ±100 for the full control effect
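Secreted IL-1B measured by AlphaLISA bead assay after 16 h compound exposure of THP-1 cells; compounds (final up to 57.5 uM) added 1 h before LPS (250 ng/mL) and ATP (1.25 mM) stimulation; lower signal means less secretion.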
DT40 TDP1 no CPT = qHTS for Inhibitors of human tyrosyl-DNA phosphodiesterase 1 (TDP1): qHTS in cells in absence of CPT | DT40 Tdp1-/- hTDP1 cells, no CPT, ATP luminescence, 48 h | Potency, µM (top dose mostly 46.2 µM), without a hit: at the highest dose activity change, negative = growth inhibition, usual class: inhibitors | 420,000 compounds, 15% hits; note: potency is the fitted concentration of half-maximal effect; % is set by controls: 0 for no effect and ±100 for the full control effect; nearly all actives have a fitted effect of over 55% in size
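Compound effects on proliferation are scored in DT40 Tdp1-/-;hTDP1 cells in the absence of CPT. ATP levels (CellTiter-Glo luminescence) are recorded after a ≥48 hr, 37 °C incubation.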
HepG2 tox-1 = qHTS for Inhibitors of TGF-b: Cytotox Counterscreen; HepG2 CAGA-GFP viability, ATP luminescence, 18 h; Potency, µM (highest dose often 46.1 µM), for inactives: top-dose activity change, negative = cytotoxicity, actives largely listed as cytotoxic; 410,000 compounds, 0.76% hits; AID 588856, 2011; note: potency is the fitted concentration of half-maximal effect
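CellTiter-Glo luminescence gave cytotoxicity after 18 hours at 37 degrees C. The cells were HepG2 CAGA-GFP in 1% FBS DMEM, stimulated with 500 pg/mL TGF-beta after compound addition. %Activity was normalised to no-cell wells (complete cell-killing) and DMSO (no toxicity), and curves were fitted and classified.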
DT40 TDP1 CPT = qHTS for Inhibitors of human tyrosyl-DNA phosphodiesterase 1 (TDP1): qHTS in cells in presence of CPT; chicken DT40 Tdp1-/-;hTDP1 cells + 20 nM CPT, ATP luminescence, 48 h; Potency, µM (titrated, usually from 46.2 µM), for inactives: top-dose activity change, negative = growth inhibition, most hits filed as inhibitors; 420,000 compounds, 12% hits; note: potency is the fitted concentration of half-maximal effect; % is set by controls: 0 for no effect and ±100 for the full control effect; nearly all actives have a fitted effect of over 55% in size
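Cell growth measured by CellTiter-Glo luminescence after a minimum 48 h, 37 C compound exposure with 20 nM CPT in Tdp1-knockout DT40 cells stably expressing hTDP1, seeded 400/well; qHTS titration format.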
TGFb confirm = qHTS for Inhibitors of TGF-b: Confirmation of Cherry Picks; AID 720534, 2013; 1,600 compounds, 63% hits; shares compounds with TGFb inhibitor; HepG2 CAGA-GFP TGF-b reporter, GFP fluorescence, 18 h; cells stimulated with TGF-beta, 500 pg/mL; Potency, µM (highest dose often 46.1 µM), for the others: at the top dose activity, negative = inhibition, most hits filed as inhibitors; note: potency is the fitted concentration of half-maximal effect; % is set by controls: 0 for no effect and ±100 for the full control effect; nearly all actives have a fitted effect of over 65% in size
HepG2 tox-2 = qHTS for Inhibitors of TGF-b: Cytotox Counterscreen for Cherry Picks. Potency, µM (highest dose often 46.1 µM), without a hit: top-dose activity, negative = cytotoxicity, hits mostly inhibitors. 1,600 compounds, 27% hits. HepG2 CAGA-GFP viability, ATP luminescence, 18 h; cells stimulated with TGF-beta, 500 pg/mL. shares compounds with TGFb inhibitor; note: potency is the fitted concentration of half-maximal effect; % is set by controls: 0 for no effect and ±100 for the full control effect; nearly all actives have a fitted effect of over 70% in size
CCL64 TGFb inh = qHTS for Inhibitors of TGF-b: CCL64 Cells Orthogonal Assay for Cherry Picks. shares compounds with TGFb inhibitor. CCL64 CAGA-GFP reporter, TGF-b stimulated, GFP fluorescence, 18 h. Potency, µM (titrated, usually from 46.1 µM), inactives show top-dose activity, negative = inhibition, usual class: inhibitors. 1,600 compounds, 41% hits. AID 720536, 2013; note: potency is the fitted concentration of half-maximal effect; nearly all actives have a fitted effect of over 65% in size
TGFb COP inh = qHTS for Inhibitors of TGF-b: Hit Validation in HepG2 Cells using COP promoter; shares compounds with TGFb inhibitor; HepG2 COP-GFP TGF-b reporter, GFP fluorescence, 18 h; cells stimulated by added recombinant TGF-beta; Potency, µM (top dose mostly 46.1 µM), for the others: at the highest dose activity, negative = inhibition, most hits filed as inhibitors; 1,600 compounds, 3% hits; AID 720537, 2013; note: potency is the fitted concentration of half-maximal effect; nearly all actives have a fitted effect of over 70% in size
* marks the source's active call; other numbers are inactive results; ? = inconclusive; · = no result shown; ! = not confirmed by another sample. Most compounds without a hit are left out; they make up all but 19% or so of the library. Unless noted, calls come from the whole dose curve; as a rule, active = well fitted curve in the direction sought with a large enough effect; inconclusive = small, poorly fitted or top-dose-only effect, or another doubt; inactive = no such curve, though single readings can be large; an effect the other way counts as inactive or inconclusive.

SMILES	ASM inhibitor	TGFb inhibitor	IL-1B inflam inh	DT40 TDP1 no CPT	HepG2 tox-1	DT40 TDP1 CPT	TGFb confirm	HepG2 tox-2	CCL64 TGFb inh	TGFb COP inh
CCN1CCN(c2ccc(NC(=O)c3ccc(C#N)cc3F)cc2Cl)CC1	0.3%	5.3%	-9.9	?	0.4%	-24.5%	·	·	·	·
Cc1ccccc1C(=O)c1c[nH]c(C(=O)N2CCN(c3ccccc3F)CC2)c1	7.3%	?	-66.2*	14.6µM*	15.3%	18.4µM*	13µM*	-19.0%	?	2.8%
O=C(CSc1nnc(Nc2ccccc2)s1)NC1CCCC1	0.0%	?	16.4	?	-26.5%	-13.5%	·	·	·	·
CCn1cc(C(=O)NCCc2ccccc2)c(=O)c2cc(S(=O)(=O)N(C)C3CCCCC3)ccc21	·	0.6%	·	-3.8%	0.9%	5.4%	·	·	·	·
O=C(N/N=C/c1ccccc1O)c1cccc2ccccc12	-6.4%	8.91µM*	97.7	4.11µM*	-21.2%	5.8µM*	?	?	?	16.3%
CCSC1(SCC)N=C(N)C2(C#N)C(c3ccccc3)NC3=C(CCC3)C12C#N (stereo not drawn)	-2.3%	3.9%	-16.8	-23.1%	0.0%	-2.9%	·	·	·	·
C/C(=N\NC(=O)c1ccccc1OCCOc1ccccc1)c1ccccc1F	-4.4%	20µM*	-65.0*	16.4µM*	-19.3%	?	?	?	?	56.5%
CCOC(=O)c1c(C)oc2c1C(=O)c1ccccc1C2=O	-0.5%	5.01µM*	60.4	4.11µM*	5.01µM*	4.61µM*	5.17µM*	5.8µM*	4.61µM*	16.4µM*
CN(C)c1ccc(-c2cc3ccccc3c(=O)o2)cc1	326.4%	13.3%	18.0	-29.4%	-0.2%	4.3%	·	·	·	·
CC(=O)Nc1ccc(NC(=O)C(C)OC(=O)/C=C/c2cnc3ccccc3n2)cc1 (stereo not drawn)	-0.4%	-1.7%	-0.9	-5.4%	-3.1%	-21.6%	·	·	·	·
C=CCn1c(CSCc2ccc(Cl)cc2)nnc1SCC(=O)NCc1ccccc1	-0.4%	8.91µM*	21.1	?	-39.5%	1.1%	?	-8.7%	-33.8%	4.6%
Cc1ccc(OCC(=O)Nc2nonc2-c2ccc(Br)cc2)cc1C	·	?	·	?	-45.2%	?	·	·	·	·
Cc1c(C=N)c(O)n(C)c(=O)c1C#N	4.0%	16.9%	11.2	3.5%	2.0%	-1.8%	·	·	·	·
CCC(C(=O)Oc1c(C(C)C)cccc1C(C)C)c1ccccc1 (stereo not drawn)	-3.2%	?	24.4	-21.0%	-11.4%	-25.3%	?	8.9%	20.6µM*	-14.0%
O=C(Cn1ccnc1[N+](=O)[O-])N(CCO)CCO	·	17.4%	5.6	0.3%	-19.1%	1.2%	·	·	·	·
CCc1cccc(CC)c1NC(=O)C1CCC(CNS(=O)(=O)c2cccc3nsnc23)CC1 (stereo not drawn)	·	-14.2%	·	?	-4.6%	-14.8%	·	·	·	·
CN(C(=O)c1cccc(NC(=O)Cc2ccc(NC(=O)C3CCN(C(=O)C4CC4)CC3)cc2)c1)C1CCCCC1	0.3%	15.9%	-6.6	-20.0%	22.0%	-22.0%	·	·	·	·
CCCN(CCC)Cc1c(C(=O)N/N=C/C(C)=C\c2ccco2)nnn1-c1nonc1N	-2.5%	7.94µM*	-59.9*	16.4µM*	-14.8%	20.6µM*	5.17µM*	?	?	26.5%
COCCNC(=O)c1cccc(OC2CCN(Cc3ccc(C(=O)OC)cc3)CC2)c1	0.1%	-26.8%	-16.4	-25.2%	-1.8%	-10.9%	·	·	·	·
OCc1ccc(-c2nn(Cc3ccccc3)c3ccccc23)o1	-1.0%	2.82µM*	-11.3	17.8µM*!	-49.8%	11.2µM*!	1.03µM*	0.651µM*	?	4.9%
O=C(CSc1nnc(CCc2ccccc2)n1-c1ccc(Cl)cc1)NCc1ccccc1	-1.6%	11.2µM*	-6.6	16.4µM*	-9.5%	16.4µM*	?	-23.2%	?	-3.0%
Cc1cccc(N2CC(C(=O)NC3CCCCCC3)CC2=O)c1C (stereo not drawn)	0.1%	9.7%	7.0	?	-1.4%	?	·	·	·	·
CCOC(=O)C1CCCN(C(=O)Cc2ccc(C)cc2)C1 (stereo not drawn)	5.2%	10µM*	6.3	18.4µM*	4.2%	?	-7.2%	-2.0%	23.9%	-9.8%
COc1ccc(C(=O)N2CCN(c3ccccc3OC)CC2)cc1	-3.1%	-22.6%	6.8	-1.3%	-15.2%	-0.6%	·	·	·	·
COc1cccc(Nc2ncnc3sc(C)cc23)c1	-0.3%	-21.1%	13.2	?	-25.3%	?	·	·	·	·
COc1cc(OC)cc(-c2c(-c3cccs3)c3cc(-c4cnc(OC)nc4)ccc3n2C)c1	18.6%	?	0.5	14.6µM*	-15.6%	?	?	-3.5%	-11.4%	-18.5%

Screens: PubChem, National Center for Advancing Translational Sciences (NCATS)
